The text below walks through data of article PMC7862700, “An all-to-all approach to the identification of sequence-specific readers for epigenetic DNA modifications on cytosine”.

Common to all, as to experiment: DAPPL (digital affinity profiling via proximity ligation, sequencing); 10 mM Tris-HCl pH 7.5, 50 mM NaCl, 1 mM DTT, 4% glycerol, room temperature, 30 min; GST-TFs on glutathione beads, 16-mer random dsDNA library, 0.1% formaldehyde crosslink after washing; high values mean tight binding
One test deals with T1, FEV (Homo sapiens, UniProt Q99581 1-238).
T1 sequence: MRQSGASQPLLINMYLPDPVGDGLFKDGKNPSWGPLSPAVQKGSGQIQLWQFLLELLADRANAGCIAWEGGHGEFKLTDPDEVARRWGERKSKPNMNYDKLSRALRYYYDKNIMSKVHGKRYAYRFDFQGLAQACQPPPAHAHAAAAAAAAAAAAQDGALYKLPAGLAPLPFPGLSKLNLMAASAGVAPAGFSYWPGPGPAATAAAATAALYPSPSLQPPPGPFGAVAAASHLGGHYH
Conditions: protein: recombinant; tags: N-terminal GST; dsDNA, one strand shown. The method, boiled down: (§1)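 Each value of binding signal is a hexamer's read frequency for a factor divided by the same hexamer's frequency in the tag-only sample. Barcoded, bead-captured GST fusions of human transcription factors made in yeast were pooled with that sample and incubated with 200 nmole of a random double-stranded 16-mer DNA library in Tris/NaCl/DTT/glycerol buffer at room temperature for 30 min. Washing, 0.1% formaldehyde crosslinking, proximity ligation, PCR and Illumina NextSeq500 sequencing followed.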

A further test deals with ETV5 (Homo sapiens, UniProt P41161 1-510). The settings on record: protein: recombinant; tags: N-terminal GST; dsDNA, one strand shown. Put shortly: as §1
Sequence of ETV5 (P41161 whole entry): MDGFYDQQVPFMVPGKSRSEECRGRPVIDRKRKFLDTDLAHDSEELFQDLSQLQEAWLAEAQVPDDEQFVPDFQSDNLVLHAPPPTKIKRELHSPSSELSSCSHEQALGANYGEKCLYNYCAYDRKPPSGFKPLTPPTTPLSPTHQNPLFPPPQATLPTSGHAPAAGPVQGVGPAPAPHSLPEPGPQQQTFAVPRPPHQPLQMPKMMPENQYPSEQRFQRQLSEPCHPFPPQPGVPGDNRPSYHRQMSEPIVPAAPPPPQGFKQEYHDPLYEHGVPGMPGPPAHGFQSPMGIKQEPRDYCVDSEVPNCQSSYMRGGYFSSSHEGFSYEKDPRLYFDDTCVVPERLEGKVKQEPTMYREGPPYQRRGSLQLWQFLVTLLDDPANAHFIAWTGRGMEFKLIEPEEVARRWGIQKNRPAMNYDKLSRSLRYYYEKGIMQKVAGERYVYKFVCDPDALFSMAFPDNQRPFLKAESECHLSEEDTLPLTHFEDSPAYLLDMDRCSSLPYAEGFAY
The next test has as its target HSF1 (Homo sapiens, UniProt Q00613 1-529). Conditions: protein: recombinant; tags: N-terminal GST; chain copies: 3; dsDNA, one strand shown. The method, boiled down: as §1
A further test has as its target T2, SPIC (Homo sapiens, UniProt Q8N5J4 1-248).
T2 sequence: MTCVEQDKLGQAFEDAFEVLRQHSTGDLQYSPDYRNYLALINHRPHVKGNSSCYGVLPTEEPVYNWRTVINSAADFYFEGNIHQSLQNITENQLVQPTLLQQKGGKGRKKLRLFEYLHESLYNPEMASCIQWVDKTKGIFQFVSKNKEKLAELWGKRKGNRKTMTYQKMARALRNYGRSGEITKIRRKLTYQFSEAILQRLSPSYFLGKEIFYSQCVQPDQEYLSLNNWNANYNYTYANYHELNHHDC
Conditions: protein: recombinant; tags: N-terminal GST; dsDNA, one strand shown. The method, boiled down: as §1

Another test deals with ELF4 (Homo sapiens, UniProt Q99607 1-663). Conditions: protein: recombinant; tags: N-terminal GST; dsDNA, one strand shown. The method, boiled down:
as §1

For another test, the target named is T3, ELK4 (Homo sapiens, UniProt P28324-2 1-405).
T3 sequence: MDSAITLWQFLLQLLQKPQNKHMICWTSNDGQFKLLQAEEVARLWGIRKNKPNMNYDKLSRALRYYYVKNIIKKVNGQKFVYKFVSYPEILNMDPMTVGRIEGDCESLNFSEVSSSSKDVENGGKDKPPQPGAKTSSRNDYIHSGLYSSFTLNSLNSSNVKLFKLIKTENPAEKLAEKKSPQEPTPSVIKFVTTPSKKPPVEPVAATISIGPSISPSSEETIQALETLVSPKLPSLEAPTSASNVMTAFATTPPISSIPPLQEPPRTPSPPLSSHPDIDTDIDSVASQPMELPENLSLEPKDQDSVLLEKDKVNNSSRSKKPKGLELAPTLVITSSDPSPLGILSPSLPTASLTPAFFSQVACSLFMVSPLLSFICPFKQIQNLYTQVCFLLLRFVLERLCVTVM
Conditions: protein: recombinant; tags: N-terminal GST; dsDNA, one strand shown. Put shortly:
as §1

The target in a further test is T4, ETV2 (Homo sapiens, UniProt O00321 1-342).
T4 sequence: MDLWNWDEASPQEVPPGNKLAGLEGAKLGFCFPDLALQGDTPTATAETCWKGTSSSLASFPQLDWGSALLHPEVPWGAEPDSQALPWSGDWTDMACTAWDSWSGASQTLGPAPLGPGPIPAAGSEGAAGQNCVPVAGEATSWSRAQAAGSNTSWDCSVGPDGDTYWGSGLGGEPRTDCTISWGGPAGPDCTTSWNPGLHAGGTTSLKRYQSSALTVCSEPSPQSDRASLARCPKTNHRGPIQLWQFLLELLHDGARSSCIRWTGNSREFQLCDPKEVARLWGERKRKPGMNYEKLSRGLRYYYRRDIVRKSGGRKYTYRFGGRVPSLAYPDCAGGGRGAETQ
Conditions: protein: recombinant; tags: N-terminal GST; dsDNA, one strand shown. Put shortly: as §1

The target in another test is T5, ELF3 (Homo sapiens, UniProt P78545 1-371).
T5 sequence: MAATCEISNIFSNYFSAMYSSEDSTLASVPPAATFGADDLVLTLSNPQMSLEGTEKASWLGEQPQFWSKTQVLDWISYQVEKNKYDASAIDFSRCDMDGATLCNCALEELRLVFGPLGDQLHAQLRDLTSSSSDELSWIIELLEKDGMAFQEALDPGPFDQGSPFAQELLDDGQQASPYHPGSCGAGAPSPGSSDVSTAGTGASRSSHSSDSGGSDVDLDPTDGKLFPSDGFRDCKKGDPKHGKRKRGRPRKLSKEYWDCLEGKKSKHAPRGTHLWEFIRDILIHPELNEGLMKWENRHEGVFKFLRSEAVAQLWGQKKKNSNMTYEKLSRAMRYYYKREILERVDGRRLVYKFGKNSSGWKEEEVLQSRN
Conditions: protein: recombinant; tags: N-terminal GST; dsDNA, one strand shown. The method, boiled down: as §1

The next test has as its target CRX (Homo sapiens, UniProt O43186 1-299). Conditions: protein: recombinant; tags: N-terminal GST; dsDNA, one strand shown. Put shortly: as §1
A further test addresses ETV1 (Homo sapiens, UniProt P50549 1-477). The settings on record: protein: recombinant; tags: N-terminal GST; dsDNA, one strand shown. The method, boiled down:
as §1

A further test addresses T6, ERF (Homo sapiens, UniProt P50548 1-548).
T6 sequence: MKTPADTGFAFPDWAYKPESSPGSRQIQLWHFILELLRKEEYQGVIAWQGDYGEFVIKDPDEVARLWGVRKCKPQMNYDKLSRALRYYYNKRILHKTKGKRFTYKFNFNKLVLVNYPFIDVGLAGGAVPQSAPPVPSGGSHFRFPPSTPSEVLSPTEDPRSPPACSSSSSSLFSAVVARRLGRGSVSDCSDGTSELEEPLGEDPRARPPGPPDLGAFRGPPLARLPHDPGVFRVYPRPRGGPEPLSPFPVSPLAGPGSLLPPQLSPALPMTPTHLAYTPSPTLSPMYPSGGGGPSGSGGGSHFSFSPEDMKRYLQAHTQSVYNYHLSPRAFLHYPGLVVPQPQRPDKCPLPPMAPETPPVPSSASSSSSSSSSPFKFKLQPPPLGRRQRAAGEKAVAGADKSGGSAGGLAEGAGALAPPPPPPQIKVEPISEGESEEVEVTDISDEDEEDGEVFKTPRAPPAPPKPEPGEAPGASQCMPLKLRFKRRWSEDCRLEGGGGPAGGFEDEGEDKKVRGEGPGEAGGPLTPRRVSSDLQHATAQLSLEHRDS
Conditions: protein: recombinant; tags: N-terminal GST; dsDNA, one strand shown. The method, boiled down:
as §1

The target of a further test is T7, ETV3L (Homo sapiens, UniProt Q6ZN32 1-361).
T7 sequence: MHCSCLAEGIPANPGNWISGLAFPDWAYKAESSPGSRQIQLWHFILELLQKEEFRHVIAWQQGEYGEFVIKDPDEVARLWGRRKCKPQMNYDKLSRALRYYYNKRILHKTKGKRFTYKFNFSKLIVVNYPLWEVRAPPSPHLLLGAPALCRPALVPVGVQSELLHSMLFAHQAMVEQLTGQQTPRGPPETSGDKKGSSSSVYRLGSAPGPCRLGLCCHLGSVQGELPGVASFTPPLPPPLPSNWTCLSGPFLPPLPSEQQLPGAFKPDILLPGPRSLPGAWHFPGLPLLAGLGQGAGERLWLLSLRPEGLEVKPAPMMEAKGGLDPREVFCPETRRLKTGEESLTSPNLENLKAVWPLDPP
Conditions: protein: recombinant; tags: N-terminal GST; dsDNA, one strand shown. Put shortly: as §1

Another test has as its target T8, ETS2 (Homo sapiens, UniProt P15036 1-469).
T8 sequence: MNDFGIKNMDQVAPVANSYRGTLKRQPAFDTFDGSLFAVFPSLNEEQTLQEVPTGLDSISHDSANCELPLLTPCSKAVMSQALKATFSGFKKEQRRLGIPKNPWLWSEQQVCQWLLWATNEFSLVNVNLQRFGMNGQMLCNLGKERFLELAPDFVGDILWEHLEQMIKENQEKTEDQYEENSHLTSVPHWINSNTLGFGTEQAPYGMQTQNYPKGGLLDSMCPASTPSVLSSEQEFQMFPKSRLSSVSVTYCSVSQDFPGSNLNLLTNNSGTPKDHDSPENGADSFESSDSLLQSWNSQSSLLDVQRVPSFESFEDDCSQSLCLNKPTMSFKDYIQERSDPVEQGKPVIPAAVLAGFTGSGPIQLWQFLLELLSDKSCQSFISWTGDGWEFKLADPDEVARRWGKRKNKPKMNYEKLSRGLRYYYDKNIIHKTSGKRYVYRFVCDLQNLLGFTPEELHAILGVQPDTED
The settings on record: protein: recombinant; tags: N-terminal GST; dsDNA, one strand shown. The method, boiled down: as §1

Another test concerns the target T9, SPDEF (Homo sapiens, UniProt O95238 1-335).
T9 sequence: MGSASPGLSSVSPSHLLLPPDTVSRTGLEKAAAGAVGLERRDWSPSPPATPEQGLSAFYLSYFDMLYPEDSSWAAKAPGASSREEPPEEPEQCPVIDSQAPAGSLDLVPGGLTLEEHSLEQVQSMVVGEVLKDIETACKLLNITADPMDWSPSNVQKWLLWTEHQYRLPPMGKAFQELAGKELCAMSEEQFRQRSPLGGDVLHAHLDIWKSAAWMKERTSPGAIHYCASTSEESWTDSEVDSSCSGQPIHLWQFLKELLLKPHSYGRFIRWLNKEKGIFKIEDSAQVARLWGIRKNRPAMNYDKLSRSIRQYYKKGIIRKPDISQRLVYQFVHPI
The settings on record: protein: recombinant; tags: N-terminal GST; dsDNA, one strand shown. The method, boiled down: as §1

Another test addresses T10, ETV7 (Homo sapiens, UniProt Q9Y603 1-341).
T10 sequence: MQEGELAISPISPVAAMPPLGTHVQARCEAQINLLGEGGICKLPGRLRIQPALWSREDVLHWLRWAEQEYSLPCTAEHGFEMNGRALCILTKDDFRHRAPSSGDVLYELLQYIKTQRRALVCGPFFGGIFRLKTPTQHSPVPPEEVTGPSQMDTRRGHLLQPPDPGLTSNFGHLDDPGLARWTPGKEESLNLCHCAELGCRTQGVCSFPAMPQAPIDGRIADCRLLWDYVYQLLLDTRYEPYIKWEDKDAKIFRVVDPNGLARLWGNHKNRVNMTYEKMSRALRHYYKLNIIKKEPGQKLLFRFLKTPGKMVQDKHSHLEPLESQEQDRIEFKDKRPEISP
The settings on record: protein: recombinant; tags: N-terminal GST; dsDNA, one strand shown. The method, boiled down: as §1

The next test has as its target T11, ELF5 (Homo sapiens, UniProt Q9UKW6-2 1-255).
T11 sequence: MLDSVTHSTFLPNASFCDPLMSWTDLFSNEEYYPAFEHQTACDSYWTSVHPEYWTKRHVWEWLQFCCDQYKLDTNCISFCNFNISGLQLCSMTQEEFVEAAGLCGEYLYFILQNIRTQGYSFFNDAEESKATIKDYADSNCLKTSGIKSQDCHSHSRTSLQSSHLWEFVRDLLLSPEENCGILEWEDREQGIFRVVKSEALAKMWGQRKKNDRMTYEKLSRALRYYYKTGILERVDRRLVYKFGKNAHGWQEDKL
Conditions: protein: recombinant; tags: N-terminal GST; dsDNA, one strand shown. Put shortly:
as §1

The target in the next test is T12, ETV3 (Homo sapiens, UniProt P41162-2 1-143).
T12 sequence: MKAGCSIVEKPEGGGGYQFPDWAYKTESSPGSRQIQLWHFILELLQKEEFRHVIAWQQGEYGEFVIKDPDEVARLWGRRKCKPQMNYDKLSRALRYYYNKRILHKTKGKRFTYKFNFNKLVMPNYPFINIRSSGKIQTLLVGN
Conditions: protein: recombinant; tags: N-terminal GST; dsDNA, one strand shown. Put shortly:
as §1

The next test concerns the target ETV6 (Homo sapiens, UniProt P41212 1-452). The settings on record: protein: recombinant; tags: N-terminal GST; dsDNA, one strand shown. Put shortly: as §1

Sequence of HSF1 (Q00613 whole entry): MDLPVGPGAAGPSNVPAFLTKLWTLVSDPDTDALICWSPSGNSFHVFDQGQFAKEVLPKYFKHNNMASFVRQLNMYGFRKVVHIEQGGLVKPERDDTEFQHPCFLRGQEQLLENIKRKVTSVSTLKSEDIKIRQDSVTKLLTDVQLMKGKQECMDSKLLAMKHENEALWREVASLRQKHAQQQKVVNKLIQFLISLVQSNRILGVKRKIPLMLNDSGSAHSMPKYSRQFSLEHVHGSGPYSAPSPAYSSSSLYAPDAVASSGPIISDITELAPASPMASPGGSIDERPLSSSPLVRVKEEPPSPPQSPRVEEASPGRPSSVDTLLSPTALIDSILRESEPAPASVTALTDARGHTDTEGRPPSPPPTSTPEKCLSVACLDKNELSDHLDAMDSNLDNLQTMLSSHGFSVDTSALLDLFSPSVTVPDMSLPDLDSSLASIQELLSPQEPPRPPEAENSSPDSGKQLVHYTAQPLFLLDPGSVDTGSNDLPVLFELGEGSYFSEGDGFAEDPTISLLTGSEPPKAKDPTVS
Sequence of CRX (O43186 whole entry): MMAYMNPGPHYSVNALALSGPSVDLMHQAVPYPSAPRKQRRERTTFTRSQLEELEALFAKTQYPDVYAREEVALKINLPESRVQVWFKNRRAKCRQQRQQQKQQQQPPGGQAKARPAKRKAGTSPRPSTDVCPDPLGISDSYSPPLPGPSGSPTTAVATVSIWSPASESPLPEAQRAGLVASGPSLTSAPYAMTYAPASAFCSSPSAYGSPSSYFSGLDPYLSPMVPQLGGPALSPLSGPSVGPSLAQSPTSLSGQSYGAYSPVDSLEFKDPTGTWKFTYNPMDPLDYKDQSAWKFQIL
Sequence of ELF4 (Q99607 whole entry): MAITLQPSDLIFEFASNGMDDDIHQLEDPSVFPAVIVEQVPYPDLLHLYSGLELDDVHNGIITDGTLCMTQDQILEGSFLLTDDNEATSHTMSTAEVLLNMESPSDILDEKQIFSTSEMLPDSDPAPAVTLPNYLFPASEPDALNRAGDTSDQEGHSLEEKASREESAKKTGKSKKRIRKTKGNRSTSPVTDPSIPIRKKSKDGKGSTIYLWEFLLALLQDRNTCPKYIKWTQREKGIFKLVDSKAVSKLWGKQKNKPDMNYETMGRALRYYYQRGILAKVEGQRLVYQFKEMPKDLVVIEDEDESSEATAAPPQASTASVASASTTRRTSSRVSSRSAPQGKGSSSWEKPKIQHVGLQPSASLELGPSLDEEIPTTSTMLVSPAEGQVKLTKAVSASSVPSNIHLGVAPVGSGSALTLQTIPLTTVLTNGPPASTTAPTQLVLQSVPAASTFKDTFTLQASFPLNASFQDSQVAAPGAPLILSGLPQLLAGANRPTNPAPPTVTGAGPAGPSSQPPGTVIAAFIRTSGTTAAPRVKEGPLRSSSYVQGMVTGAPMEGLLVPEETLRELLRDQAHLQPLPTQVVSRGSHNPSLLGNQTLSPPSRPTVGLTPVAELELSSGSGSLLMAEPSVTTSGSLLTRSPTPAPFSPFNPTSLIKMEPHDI
Sequence of ETV6 (P41212 whole entry): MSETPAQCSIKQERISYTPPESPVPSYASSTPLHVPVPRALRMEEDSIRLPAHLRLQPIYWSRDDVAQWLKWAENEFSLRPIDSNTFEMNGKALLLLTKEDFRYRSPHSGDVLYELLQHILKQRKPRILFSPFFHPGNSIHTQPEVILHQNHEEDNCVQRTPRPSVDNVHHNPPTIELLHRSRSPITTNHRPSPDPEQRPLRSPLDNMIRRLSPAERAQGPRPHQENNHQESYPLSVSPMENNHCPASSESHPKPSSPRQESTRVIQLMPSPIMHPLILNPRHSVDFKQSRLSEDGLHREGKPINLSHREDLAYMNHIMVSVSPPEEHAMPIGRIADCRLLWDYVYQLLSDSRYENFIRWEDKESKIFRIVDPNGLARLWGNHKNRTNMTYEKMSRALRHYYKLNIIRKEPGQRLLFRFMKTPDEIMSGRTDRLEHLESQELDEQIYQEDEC
Sequence of ETV1 (P50549 whole entry): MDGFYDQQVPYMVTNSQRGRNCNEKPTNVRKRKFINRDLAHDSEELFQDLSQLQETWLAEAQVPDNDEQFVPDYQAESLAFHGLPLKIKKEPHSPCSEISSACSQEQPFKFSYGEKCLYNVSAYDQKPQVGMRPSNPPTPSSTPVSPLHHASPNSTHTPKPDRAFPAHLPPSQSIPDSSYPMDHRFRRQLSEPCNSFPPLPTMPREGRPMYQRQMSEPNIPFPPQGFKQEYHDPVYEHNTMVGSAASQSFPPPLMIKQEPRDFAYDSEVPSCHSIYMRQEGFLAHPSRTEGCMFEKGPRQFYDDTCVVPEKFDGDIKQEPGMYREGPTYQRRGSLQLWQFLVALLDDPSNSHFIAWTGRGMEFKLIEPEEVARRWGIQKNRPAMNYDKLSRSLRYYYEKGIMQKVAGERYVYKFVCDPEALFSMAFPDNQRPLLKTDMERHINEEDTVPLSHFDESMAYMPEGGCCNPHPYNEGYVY

For the sequence TAAGTA, the binding signal with FEV is 1.16 fold enrichment (6-mer frequency, TF over GST control); with ETV5, 1.18 fold enrichment (6-mer frequency, TF over GST control); in the test with HSF1 it was 1.76 fold enrichment (6-mer frequency, TF over GST control); in the test with SPIC it was 1.25 fold enrichment (6-mer frequency, TF over GST control); in the test with ELF4, 1.24 fold enrichment (6-mer frequency, TF over GST control); with ELK4, 1.18 fold enrichment (6-mer frequency, TF over GST control). For the same sequence, the binding signal in the test with ETV2 was 1.38 fold enrichment (6-mer frequency, TF over GST control); with ELF3, 1.36 fold enrichment (6-mer frequency, TF over GST control); with CRX, 2.63 fold enrichment (6-mer frequency, TF over GST control); with ETV1, 1.29 fold enrichment (6-mer frequency, TF over GST control); in the test with ERF, 1.24 fold enrichment (6-mer frequency, TF over GST control); in the test with ETV3L, 1.22 fold enrichment (6-mer frequency, TF over GST control). Moreover, the binding signal in the test with ETS2 is 1.2 fold enrichment (6-mer frequency, TF over GST control); with SPDEF, 1.21 fold enrichment (6-mer frequency, TF over GST control); with ETV7, 1.13 fold enrichment (6-mer frequency, TF over GST control); with ELF5 it was 1.25 fold enrichment (6-mer frequency, TF over GST control); with ETV3, 1.23 fold enrichment (6-mer frequency, TF over GST control); with ETV6, 1.28 fold enrichment (6-mer frequency, TF over GST control).
